# For some assays here: Potency and affinity values are given separately.
# What was measured:
# Set-up in all cases: scale not given: direction of the effect not stated beside the values
# [1] = target: Protein translocase subunit SecA (Escherichia coli (strain K12)) (UniProt P10408); assay: Assay to Identify E. coli SecA ATPase Inhibitors; assay type: functional; conditions: 30 µM
# [2] = target: T1, Ubiquitin-activating enzyme e1, putative (Leishmania donovani (strain BPK282A1)) (UniProt E9BSI1); assay: Leishmania donovani Ubiquitin Activating Enzyme (LdE1); assay type: functional; conditions: 30 µM
# T1 sequence (whole entry): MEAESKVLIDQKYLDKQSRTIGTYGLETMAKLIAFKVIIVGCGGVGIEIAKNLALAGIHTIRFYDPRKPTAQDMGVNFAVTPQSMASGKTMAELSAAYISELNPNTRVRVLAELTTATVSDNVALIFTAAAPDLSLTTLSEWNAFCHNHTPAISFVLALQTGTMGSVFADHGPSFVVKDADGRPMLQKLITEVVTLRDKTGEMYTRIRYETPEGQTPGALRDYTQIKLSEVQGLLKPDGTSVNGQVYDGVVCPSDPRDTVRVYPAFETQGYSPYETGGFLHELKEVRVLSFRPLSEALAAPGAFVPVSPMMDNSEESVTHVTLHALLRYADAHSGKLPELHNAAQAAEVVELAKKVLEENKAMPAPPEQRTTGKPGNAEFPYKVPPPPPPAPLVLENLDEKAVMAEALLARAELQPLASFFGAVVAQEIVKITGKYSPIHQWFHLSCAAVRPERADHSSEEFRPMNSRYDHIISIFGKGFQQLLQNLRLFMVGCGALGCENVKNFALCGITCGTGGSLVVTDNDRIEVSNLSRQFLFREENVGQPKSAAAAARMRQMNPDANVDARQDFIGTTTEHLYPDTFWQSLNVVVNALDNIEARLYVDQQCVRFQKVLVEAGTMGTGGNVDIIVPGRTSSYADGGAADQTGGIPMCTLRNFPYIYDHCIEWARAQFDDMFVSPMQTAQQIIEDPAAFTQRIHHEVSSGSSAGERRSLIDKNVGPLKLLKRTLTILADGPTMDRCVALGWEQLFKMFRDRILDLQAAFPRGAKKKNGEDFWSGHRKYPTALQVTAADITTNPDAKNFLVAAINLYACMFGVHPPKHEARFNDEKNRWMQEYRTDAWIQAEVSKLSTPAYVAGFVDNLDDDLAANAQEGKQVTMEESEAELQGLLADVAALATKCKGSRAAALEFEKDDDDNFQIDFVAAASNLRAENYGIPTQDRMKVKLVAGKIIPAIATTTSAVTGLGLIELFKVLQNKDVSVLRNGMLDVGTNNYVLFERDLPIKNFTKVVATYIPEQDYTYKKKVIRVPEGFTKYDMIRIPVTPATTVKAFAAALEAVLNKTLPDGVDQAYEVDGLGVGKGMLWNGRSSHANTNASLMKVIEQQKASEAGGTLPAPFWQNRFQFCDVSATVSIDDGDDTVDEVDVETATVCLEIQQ
# [3] = target: AMP-activated protein kinase, AMPK (Homo sapiens) (UniProt P54646+O43741+P54619+Q9UGJ0+Q9Y478+Q13131+Q9UGI9); assay: AMP-dependent Kinase enzyme assay. An in vitro enzyme assay that detects ADP turnover that is directly proportional to AMPK activity. This uses naive AMPK that is activated during the assay with MK-8722; assay type: functional; conditions: 30 µM
# [4] = target: Sialic acid-binding Ig-like lectin 9 (Homo sapiens) (UniProt Q9Y336); assay: Hs-Siglec9 ALPHAscreen SOP 20170721; conditions: 10 µM
# Chain of Sialic acid-binding Ig-like lectin 9 (Homo sapiens) (Q9Y336 whole entry): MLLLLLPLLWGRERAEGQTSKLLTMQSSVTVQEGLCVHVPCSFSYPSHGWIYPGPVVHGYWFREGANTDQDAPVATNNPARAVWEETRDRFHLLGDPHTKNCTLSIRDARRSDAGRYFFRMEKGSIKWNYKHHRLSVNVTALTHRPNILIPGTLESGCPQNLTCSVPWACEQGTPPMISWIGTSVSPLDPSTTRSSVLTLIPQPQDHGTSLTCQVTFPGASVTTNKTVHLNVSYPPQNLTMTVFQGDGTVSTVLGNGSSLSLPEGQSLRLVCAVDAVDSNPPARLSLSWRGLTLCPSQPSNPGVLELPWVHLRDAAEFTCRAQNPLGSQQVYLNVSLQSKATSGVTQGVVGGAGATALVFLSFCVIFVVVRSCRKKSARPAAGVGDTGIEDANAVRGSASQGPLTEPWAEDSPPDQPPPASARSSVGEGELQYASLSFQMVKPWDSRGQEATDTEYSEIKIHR
# Trypanosoma cruzi = assay: Trypanosoma cruzi phosphomannomutase and mannose-1-phosphate guanylyltransferase assay; assay type: functional; conditions: 10 µM
# [5] = target: T2, Arginase-2, mitochondrial (Homo sapiens) (UniProt P78540); assay: in vitro enzyme assay to detect the production of urea directly proportional to the activity of Arginase II; assay type: functional; conditions: 33.3 µM; also: in the data most compounds retested in dose-response had high values
# T2 sequence (whole entry): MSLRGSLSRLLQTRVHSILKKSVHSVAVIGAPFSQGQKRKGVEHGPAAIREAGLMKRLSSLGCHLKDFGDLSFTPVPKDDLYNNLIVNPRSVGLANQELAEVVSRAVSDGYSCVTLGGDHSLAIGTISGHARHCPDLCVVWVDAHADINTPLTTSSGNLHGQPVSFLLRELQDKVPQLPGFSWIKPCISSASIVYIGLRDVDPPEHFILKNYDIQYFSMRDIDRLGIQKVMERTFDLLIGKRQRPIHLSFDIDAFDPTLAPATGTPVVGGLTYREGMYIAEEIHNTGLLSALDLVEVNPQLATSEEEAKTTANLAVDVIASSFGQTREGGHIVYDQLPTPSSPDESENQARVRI
# [6] = target: T3, Proteasome subunit beta (Trypanosoma cruzi) (UniProt O96673); assay: Trypanosoma cruzi proteasome chymotrypsin-like activity (TcProtChymo) assay.; also: in the data most compounds retested in dose-response had high values; assay type: functional; conditions: 9.37 µM
# T3 sequence (whole entry): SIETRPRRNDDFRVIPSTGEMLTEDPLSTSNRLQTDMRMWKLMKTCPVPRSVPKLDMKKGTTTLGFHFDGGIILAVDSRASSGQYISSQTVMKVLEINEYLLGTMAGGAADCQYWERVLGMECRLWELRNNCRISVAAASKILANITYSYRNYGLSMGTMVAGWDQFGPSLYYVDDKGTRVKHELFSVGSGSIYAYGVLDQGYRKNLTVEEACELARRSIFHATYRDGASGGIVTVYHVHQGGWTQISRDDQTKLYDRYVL
# Homo sapiens = organism: Homo sapiens; assay: To identify inhibition of the IFN signalling (Jak-Stat) pathway via expression of an eGFP reporter gene under the control of an IFN-stimulated response element (ISRE) containing MxA promoter.; assay type: functional; conditions: 30 µM
# [7] = target: T4, Tyrosyl-tRNA synthetase, putative (Trypanosoma cruzi (strain CL Brener)) (UniProt Q4DSP6); assay: Trypanosoma cruzi tyrosyl tRNA synthetase (TcYRS) _High Tyrosine SOP; assay type: functional; conditions: 30 µM; also: in the data most compounds retested in dose-response had high values
# T4 sequence (whole entry): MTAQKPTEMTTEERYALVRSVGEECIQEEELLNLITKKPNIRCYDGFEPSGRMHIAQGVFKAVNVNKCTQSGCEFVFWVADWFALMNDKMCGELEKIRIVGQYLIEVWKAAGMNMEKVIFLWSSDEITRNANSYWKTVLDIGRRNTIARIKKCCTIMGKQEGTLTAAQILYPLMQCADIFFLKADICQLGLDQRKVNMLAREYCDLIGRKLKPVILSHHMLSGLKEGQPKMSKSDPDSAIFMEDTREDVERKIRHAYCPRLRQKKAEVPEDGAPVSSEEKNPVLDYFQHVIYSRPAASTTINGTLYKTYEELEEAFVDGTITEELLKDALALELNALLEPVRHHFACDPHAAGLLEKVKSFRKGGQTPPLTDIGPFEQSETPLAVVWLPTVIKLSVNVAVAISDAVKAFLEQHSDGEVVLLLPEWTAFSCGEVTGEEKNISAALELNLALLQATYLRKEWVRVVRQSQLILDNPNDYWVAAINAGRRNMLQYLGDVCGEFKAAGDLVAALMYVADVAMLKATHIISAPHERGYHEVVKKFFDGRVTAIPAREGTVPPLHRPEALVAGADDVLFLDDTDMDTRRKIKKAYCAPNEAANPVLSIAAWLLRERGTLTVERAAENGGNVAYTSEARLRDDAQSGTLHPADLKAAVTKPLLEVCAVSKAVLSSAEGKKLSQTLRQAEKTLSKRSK
# [8] = target: T4, Tyrosyl-tRNA synthetase, putative (Trypanosoma cruzi (strain CL Brener)); assay: Trypanosoma cruzi tyrosyl tRNA synthetase (TcYRS) SOP; assay type: functional; conditions: 30 µM
# [9] = target: Chromo domain-containing protein 1 (Saccharomyces cerevisiae (strain ATCC 204508 / S288c) (Baker's yeast)) (UniProt P32657); assay: ScCHD-1 Enzyme Inhibition Assay; assay type: functional; conditions: 30 µM; also: in the data most compounds retested in dose-response had high values
# Chain of Chromo domain-containing protein 1 (Saccharomyces cerevisiae (strain ATCC 204508 / S288c) (Baker's yeast)) (P32657 whole entry, the tested form may be a part): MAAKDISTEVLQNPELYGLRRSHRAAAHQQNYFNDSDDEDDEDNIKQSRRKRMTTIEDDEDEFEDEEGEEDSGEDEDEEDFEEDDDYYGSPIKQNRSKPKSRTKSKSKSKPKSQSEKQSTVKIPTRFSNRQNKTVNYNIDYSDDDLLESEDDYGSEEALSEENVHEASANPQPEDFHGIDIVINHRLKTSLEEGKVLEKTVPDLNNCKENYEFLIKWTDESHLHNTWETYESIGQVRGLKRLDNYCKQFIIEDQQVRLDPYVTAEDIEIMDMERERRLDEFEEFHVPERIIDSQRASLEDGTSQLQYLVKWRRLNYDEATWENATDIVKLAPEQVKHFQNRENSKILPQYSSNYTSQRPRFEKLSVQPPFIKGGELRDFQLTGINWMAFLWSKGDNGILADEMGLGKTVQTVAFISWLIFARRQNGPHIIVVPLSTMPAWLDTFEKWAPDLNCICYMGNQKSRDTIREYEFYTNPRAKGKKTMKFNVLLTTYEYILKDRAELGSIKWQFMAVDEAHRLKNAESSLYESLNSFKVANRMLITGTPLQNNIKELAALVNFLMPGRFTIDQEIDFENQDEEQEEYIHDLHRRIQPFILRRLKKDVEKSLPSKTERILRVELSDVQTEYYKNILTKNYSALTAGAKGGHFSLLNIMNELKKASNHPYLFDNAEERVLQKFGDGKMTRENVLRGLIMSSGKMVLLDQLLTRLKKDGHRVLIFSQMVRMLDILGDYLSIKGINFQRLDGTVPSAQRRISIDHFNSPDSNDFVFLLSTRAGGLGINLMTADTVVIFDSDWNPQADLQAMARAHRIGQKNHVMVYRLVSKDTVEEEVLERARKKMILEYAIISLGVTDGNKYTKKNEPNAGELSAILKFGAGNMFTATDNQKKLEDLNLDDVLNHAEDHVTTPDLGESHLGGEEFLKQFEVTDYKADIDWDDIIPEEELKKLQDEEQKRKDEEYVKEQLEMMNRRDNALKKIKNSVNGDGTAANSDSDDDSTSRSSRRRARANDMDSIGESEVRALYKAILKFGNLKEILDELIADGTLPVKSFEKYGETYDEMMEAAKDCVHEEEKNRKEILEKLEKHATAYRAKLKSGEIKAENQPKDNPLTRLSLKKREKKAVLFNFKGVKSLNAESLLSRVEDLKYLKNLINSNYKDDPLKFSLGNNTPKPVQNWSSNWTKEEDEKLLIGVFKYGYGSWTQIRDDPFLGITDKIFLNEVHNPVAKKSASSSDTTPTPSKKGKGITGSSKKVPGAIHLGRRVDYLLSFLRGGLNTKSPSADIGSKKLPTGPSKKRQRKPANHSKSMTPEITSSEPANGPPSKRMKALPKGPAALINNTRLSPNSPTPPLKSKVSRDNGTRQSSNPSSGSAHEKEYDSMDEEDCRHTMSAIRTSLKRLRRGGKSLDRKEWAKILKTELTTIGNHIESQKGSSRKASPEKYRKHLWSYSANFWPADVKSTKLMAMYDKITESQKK
# Chain of Protein translocase subunit SecA (Escherichia coli (strain K12)) (P10408 whole entry): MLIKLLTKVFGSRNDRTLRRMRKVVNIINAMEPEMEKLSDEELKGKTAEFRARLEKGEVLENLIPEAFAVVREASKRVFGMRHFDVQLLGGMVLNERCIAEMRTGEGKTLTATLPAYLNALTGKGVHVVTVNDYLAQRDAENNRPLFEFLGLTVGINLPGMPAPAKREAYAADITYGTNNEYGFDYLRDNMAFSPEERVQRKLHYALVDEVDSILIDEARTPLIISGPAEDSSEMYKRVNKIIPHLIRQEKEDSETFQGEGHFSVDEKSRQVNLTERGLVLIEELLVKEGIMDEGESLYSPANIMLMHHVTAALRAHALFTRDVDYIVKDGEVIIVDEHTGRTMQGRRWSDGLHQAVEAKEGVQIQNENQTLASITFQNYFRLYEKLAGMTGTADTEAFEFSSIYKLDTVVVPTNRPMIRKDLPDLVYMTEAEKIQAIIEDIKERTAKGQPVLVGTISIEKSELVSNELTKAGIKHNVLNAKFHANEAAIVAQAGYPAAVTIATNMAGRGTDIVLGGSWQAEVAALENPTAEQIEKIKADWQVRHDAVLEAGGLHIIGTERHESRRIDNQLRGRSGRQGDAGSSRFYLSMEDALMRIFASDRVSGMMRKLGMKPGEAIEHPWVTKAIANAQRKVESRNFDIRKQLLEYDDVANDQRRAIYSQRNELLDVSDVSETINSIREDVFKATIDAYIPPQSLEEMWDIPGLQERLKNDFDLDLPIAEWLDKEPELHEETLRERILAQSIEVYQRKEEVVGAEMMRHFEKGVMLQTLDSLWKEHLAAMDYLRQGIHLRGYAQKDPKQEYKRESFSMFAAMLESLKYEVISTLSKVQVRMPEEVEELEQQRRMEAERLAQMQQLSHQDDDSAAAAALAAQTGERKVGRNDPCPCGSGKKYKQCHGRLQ
SMILES,Percent Effect [1] [%],Percent Effect [2] [%],Percent Effect [3] [%],Percent Effect [4] [%],Percent Effect (Trypanosoma cruzi) [%],Percent Effect [5] [%],Percent Effect [6] [%],Percent Effect (Homo sapiens) [%],Percent Effect [7] [%],Percent Effect [8] [%],Percent Effect [9] [%]
O=C(CCCNc1ncccn1)N1CCCC(n2cccn2)C1 (configuration not stated),-7.67,-1.27,0.0579,-1.81,-3.18,-4.52,2.23,14.1,-3.12,-2.53,-14.1
NC(=O)c1csc(C(=O)N2CCCC(n3ccnc3)C2)c1 (configuration not stated),-5.24,3.8,5.04,3,2.56,1.5,7.72,-1.55,4.17,15.2,-9.55
Cc1ccc2c(ccn2CCC(=O)N2CCC(C(N)=O)CC2)c1,-2.26,6.67,6.01,7.91,-0.393,-12.2,16.6,-3.73,5.29,7.69,-3.32
c1cnc(NCc2ncn3c2CN(Cc2cccnc2)CCC3)nc1,-0.478,2.7,0.693,-4.85,-2.15,1.25,8.03,2.98,8.91,8.54,-0.718
Cn1cccc1C(=O)N1CCCC2(CCN(CCN3CCCC3)C2=O)C1 (configuration not stated),-6.99,2.6,0.774,9.32,-1.48,-4.14,7.65,11.9,-2.15,-1.24,0.981
COc1ccccc1CN1CC[C@H]2C[C@@H](C(=O)N3CCCC3)O[C@H]2C1,2.23,13,4.84,-5.31,-7.99,4.52,8.88,6,6.35,14.1,-7.87
Cc1cc(=O)[nH]c(SCC(=O)N(C)CC2Cc3ccccc3CN2C)n1 (configuration not stated),-6.85,5.41,-2.17,-6.16,-0.489,-0.744,5.75,-12.2,6.45,8.64,-4.63
Cc1nc(C)n(CC2CCCN2CCOc2ccc(C#N)cc2)n1 (configuration not stated),-3.7,2.53,-2.42,10.4,7.27,1.9,1.06,17.9,6.4,11.4,-5.17
Cc1nn(C)c2c(NCc3cccnc3)nc(C3CC3)nc12,-3.37,15.6,11.8,13.7,5.61,24.8,12.8,12.8,1.07,13.6,0.869
CN(C)C(=O)N1CCn2nc(CNC(=O)CCC(F)(F)F)cc2C1,0.369,6.94,-0.273,2.6,4.18,13.7,10.3,15,6.32,15.4,-4.37
CCn1c(CN(C)C)nnc1C1CCN(c2ccnc(C)c2)CC1,-0.496,6.94,-2.58,-2.36,-1.85,2.65,21.1,-1.07,5.26,5.13,-1.27
O=C(CSC1=NS(=O)(=O)c2cc(F)ccc2N1)Nc1cccc(Cl)c1,-1.88,-39,1.02,-0.207,2.86,-0.645,21.1,26.7,-10.6,-8.97,-11.3
CCCc1n[nH]c(C2CN(C(=O)CCCn3cccn3)CCO2)n1 (configuration not stated),-4.8,-4.17,-0.0148,-2.33,-2.82,-0.883,7.89,-2.8,-1.05,-2.56,5.04
COc1ccc(C(C(=O)O)N2CCCN(C3CCCCC3)CC2)cn1 (configuration not stated),-1.53,13.5,-8.59,8.33,6.55,-6.2,15.5,-5.05,2.15,21,-12.3
CC(C)OCCOCc1cccc(NC(=O)NCCn2ccnc2)c1,-0.877,10.4,-2.37,9.62,5.61,-1.38,8.65,-0.82,-1.07,3.7,-7.91
CN(Cc1ccco1)C(=O)CN1CCCCC1Cn1cccn1 (configuration not stated),1.65,0,6.46,-9.17,-1.27,-2.74,17.1,-30.8,4.76,9.41,-9.28
Cc1cccc(CS(=O)(=O)CC(=O)NCCCOC(C)C)c1,-4.74,18.2,-13.1,5.88,9.74,3.92,4.05,23.9,7.77,24.4,-10.7
c1ccc(OCCCN2CCN(c3ccc4nncn4n3)CC2)cc1,-7.97,-18.2,-5.57,15.6,8.61,-5.69,17.6,47.8,18.4,24.4,-1.5
c1cnn(CC2CCCN2c2ncnc3ccsc23)c1 (configuration not stated),-0.167,13.5,3.45,-4.74,-8.08,6.84,8.8,53.8,7.92,18.3,-4.66
CCn1cc(N)c(C(=O)NCc2cnn(C)c2)n1,-3.38,5.2,2.98,0.256,-1.48,-8.28,9.48,-5.92,6.45,11.1,1.02
Cc1cccn2c(=O)cc(OC(=O)c3ccccc3)nc12,1.09,0,45.4,-1.9,-4.97,-14.2,5.27,-1.07,0,0,-3.23
Cn1ccc(C(=O)N2CCN(CCc3ccccc3)CC2)cc1=O,-5.05,11.4,1.25,-2.05,-1.74,3.23,13,6.37,12.5,17.7,-7.93
